In PubChem BioAssay (EPA / NIEHS):
Where “and” joins values, the source holds several entries; their conditions need not be identical. Equal values may be shown once. A structure can be active in one record and inactive in another. Calls of active or inactive are those of the source. How the source made its calls: active means hit-call score of the fitted dose curve at least 0.9, where 1 is the maximum; inactive means score below 0.9.

Read-out: Urokinase-type plasminogen activator receptor (uPAR), PLAUR (gene 5329)
Assay: BSK_BE3C_uPAR: BioMAP Diversity Plus: BE3C Assay for Urokinase-type plasminogen activator receptor (uPAR) Biomarker Activity (AID 2283039);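 on outcome: cells exposed to compound for one day before measurement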
Settings: primary human bronchial epithelial cells; actives raise or lower the signal
Protocol: BSK_BE3C is a cell-based, multiplexed-readout assay that uses bronchial epithelial cell, a human lung primary cell, with measurements taken at 24 hours after chemical dosing in a 96-well plate.BSK_BE3CAR is an assay component measured in the BSK_BE3C assay. It measures uPAR antibody related to regulation of gene expression using ELISA technology.Data from the assay component BSK_BE3CAR was analyzed into 1 assay endpoint. This assay endpoint, BSK_BE3CAR, was analyzed with bidirectional fitting relative to DMSO as the negative control and baseline of activity. Using a type of binding reporter, gain or loss-of-signal activity can be used to understand changes in the signaling as they relate to the gene PLAUR. Furthermore, this assay endpoint can be referred to as a primary readout, because this assay has produced multiple assay endpoints where this one serves a signaling function. To generalize the intended target to other relatable targets, this assay endpoint is annotated to the cytokine intended target family, where the subfamily is plasmogen activator.
The levels of cell surface (or secreted, indicated by the prefix "s") biomarker endpoints were measured by ELISA. Overt cytotoxicity to cells in confluent adherent cultures (all systems other than the BT system) was assessed by measuring total protein levels using sulforhodamine B (SRB) staining in parallel cultures at the time of biomarker measurements, indicated as SRB endpoints. For proliferation assays for adherent cell types, individual cell types are cultured at sub-confluence and relative cell numbers quantified by SRB staining at time points optimized for each system (48 h: 3C and CASM3C systems; 72 h: BT and HDF3CGF systems; 96 h: SAg system). SRB was performed by staining cells with 0.1% SRB after fixation with 10% TCA and reading wells at 560 nm.Viability and proliferation of PBMC (T cells) was quantified by Alamar Blue reduction for the SAg and BT systems. For PBMC viability (referred to as PBMC Cytotoxicity within the assay endpoint names), cells were plated (75,000/well in a 96-well plate) and then chemical samples added for 1 h before addition of activators, SEB and TSST-1 (20 ng/mL final concentration each). Cells were incubated for 90 h. Then, Alamar Blue (20 uL/well) (Invitrogen, Cat DAL1100) was added for 6 h, and the plates were read with a fluorescence microplate reader at 546/580 nm (excitation/emission). For PBMC proliferation, cells were plated and activated as above but incubated for only 16 h prior to addition of Alamar Blue. Plates were read after 6 h.

**Q.** For `CCN(CC)c1ccc(C=O)c(O)c1`, which outcome is on record?
**A.** inactive

**Q.** With `O=C1C=CC(=O)N1c1ccc(Cc2ccc(N3C(=O)C=CC3=O)cc2)cc1` as the compound, how does the AC50 read?
**A.** 3.31 µM (active)

**Q.** Which outcome does the source give for `OCC(O)CC(F)(F)C(F)(F)C(F)(F)C(F)(F)F` (stereo not given) here?
**A.** inactive

**Q.** With `OCC(F)(F)C(F)(F)C(F)(F)CO` as the compound, how does the outcome read?
**A.** inactive

**Q.** `O=C(Cl)C(F)(F)C(F)(F)C(F)(F)C(F)(F)C(F)(F)C(F)(F)F` was tested. Which outcome did it give?
**A.** inactive

**Q.** `Cc1cc(C)c(O)c(C(C)(C)C)c1` was tested. Which AC50 did it give?
**A.** 28.2 µM (active)

**Q.** With `C=CC(=O)OCC(F)(F)C(F)(F)C(F)(F)COC(=O)C=C` as the compound, how does the AC50 read?
**A.** 30 µM (active) and 22.8 µM (active)

**Q.** How did the outcome turn out when `O=C(Cl)C(F)(F)C(F)(F)C(F)(F)C(F)(F)C(F)(F)C(F)(F)C(F)(F)F` was run?
**A.** inactive

**Q.** For `O=C(O)C(F)(F)C(F)(F)C(F)(F)OC(F)(F)F`, which outcome is on record?
**A.** inactive

**Q.** Which outcome does the source give for `CCN(CC)c1ccc(C=O)cc1` here?
**A.** inactive

**Q.** `Cc1cc(O)c(C(C)(C)C)cc1C(C)(C)C` was tested. Which AC50 did it give?
**A.** 5.33 µM (active)

**Q.** Which outcome does the source give for `NC(=O)C(F)(F)C(F)(F)C(F)(F)C(F)(F)C(F)(F)C(F)(F)C(F)(F)F` here?
**A.** inactive

**Q.** For `CC1=CC2C3C=CC(C3)C2C1C` (stereo not given), which outcome is on record?
**A.** inactive

**Q.** Which outcome does the source give for `O=S(=O)(O)CCC(F)(F)C(F)(F)C(F)(F)C(F)(F)F` here?
**A.** inactive

**Q.** Which outcome does the source give for `OC(O)C(F)(F)C(F)(F)F` here?
**A.** inactive

**Q.** With `OCC(F)(F)C(F)(F)C(F)(F)C(F)(F)C(F)(F)C(F)(F)CO` as the compound, how does the outcome read?
**A.** inactive

**Q.** Which AC50 does the source give for `OCC(F)(F)C(F)(F)C(F)(F)C(F)(F)C(F)(F)C(F)(F)C(F)(F)C(F)(F)CO` here?
**A.** 43.7 µM (active) and 40.9 µM (active)

**Q.** For `O=C=NCc1cccc(CN=C=O)c1`, which outcome is on record?
**A.** inactive

**Q.** For `CCN(CCO)S(=O)(=O)C(F)(F)C(F)(F)C(F)(F)C(F)(F)C(F)(F)C(F)(F)C(F)(F)C(F)(F)F`, which AC50 is on record?
**A.** 46.4 µM (active) and 36.9 µM (active)

**Q.** How did the outcome turn out when `O=S(=O)(O)CCC(F)(F)C(F)(F)C(F)(F)C(F)(F)C(F)(F)C(F)(F)C(F)(F)C(F)(F)F` was run?
**A.** inactive

**Q.** With `O=C=Nc1cccc2c(N=C=O)cccc12` as the compound, how does the outcome read?
**A.** inactive

**Q.** How did the outcome turn out when `Cc1cnccn1` was run?
**A.** inactive

**Q.** For `CCOC(=O)CC(=O)C(F)(F)C(F)(F)F`, which outcome is on record?
**A.** inactive

**Q.** For `C=CC(=O)OCCC(F)(F)C(F)(F)C(F)(F)C(F)(F)F`, which outcome is on record?
**A.** inactive

**Q.** With `Cc1ccc(S(=O)(=O)C(I)I)cc1` as the compound, how does the AC50 read?
**A.** 6.81 µM (active)

**Q.** With `OCCCCC(F)(F)C(F)(F)C(F)(F)C(F)(F)F` as the compound, how does the outcome read?
**A.** inactive

**Q.** With `O=C(O)C(F)(F)OC(F)(F)C(F)(F)OC(F)(F)C(F)(F)OC(F)(F)F` as the compound, how does the outcome read?
**A.** inactive

**Q.** With `CCN(CC)c1ccc2c(c1)Oc1cc(N(CC)CC)ccc1C21OC(=O)c2ccccc21` as the compound, how does the outcome read?
**A.** inactive

**Q.** How did the outcome turn out when `NC(=O)C(F)(F)C(F)(F)C(F)(F)C(F)(F)C(N)=O` was run?
**A.** inactive

**Q.** For `NS(=O)(=O)C(F)(F)C(F)(F)C(F)(F)C(F)(F)C(F)(F)C(F)(F)F`, which outcome is on record?
**A.** inactive

**Q.** What about the AC50 of the same compound?
**A.** 41.8 µM (active)

**Q.** For `NCC(F)(F)C(F)(F)C(F)(F)C(F)(F)C(F)(F)C(F)(F)F`, which outcome is on record?
**A.** inactive

**Q.** How did the outcome turn out when `NC(=O)C(F)(F)C(F)(F)C(F)(F)F` was run?
**A.** inactive

**Q.** How did the outcome turn out when `CN(C(=O)C(F)(F)C(F)(F)C(F)(F)F)[Si](C)(C)C` was run?
**A.** inactive

**Q.** How did the outcome turn out when `OCC(O)CC(F)(F)C(F)(F)C(F)(F)C(F)(F)C(F)(F)C(F)(F)C(F)(F)C(F)(F)F` (stereo not given) was run?
**A.** inactive

**Q.** How did the AC50 turn out when `OCCCC(F)(F)C(F)(F)C(F)(F)C(F)(F)C(F)(F)C(F)(F)C(F)(F)C(F)(F)F` was run?
**A.** 49.4 µM (active) and 54.6 µM (active)

**Q.** For `CCOC(C=C(C)CCC=C(C)C)OCC`, which outcome is on record?
**A.** inactive

**Q.** Which outcome does the source give for `FC(F)(F)C(F)(F)C(F)(F)C(F)(F)C(F)(F)C(F)(F)C(F)(F)CCI` here?
**A.** inactive

**Q.** For `Nc1cc([N+](=O)[O-])cc(Cl)c1O`, which outcome is on record?
**A.** inactive

**Q.** Which outcome does the source give for `NC(=O)C(F)(F)C(F)(F)C(F)(F)C(F)F` here?
**A.** inactive
